For experiment [1], the target named is alpha-glucosidase (Oryza sativa, rice) (UniProt Q653V4). Briefly: Counterscreen for Glucocerebrosidase Inhibitors: qHTS Assay for Rice alpha-Glucosidase at pH 5.0 (AID 997).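 Note: 0% = full activity with enzyme and -100% = basal without enzyme.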 The conditions noted are these: rice alpha-glucosidase enzyme activity; series mostly up to 76.9 µM. In a few lines:
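Rice alpha-glucosidase (4 nM final) with 400 uM 4-methylumbelliferyl-alpha-D-glucopyranoside in citrate buffer pH 5.0, 20 min at room temperature, stopped at pH 10; fluorescence 365/440 nm, compounds 0.7 nM–77 uM, AC50 from Hill fits.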
(A counterscreen serves to expose hits that act by an unwanted route or on another target.)

Experiment [2] can be described thus: Validation of Assay for Modulators of Lamin A Splicing (AID 1459; active = well fitted curve in the direction sought with a large enough effect in the signal ratio; the % refers to the signal ratio;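 note: cells exposed to compound for two days before reading; 0% is about no effect; ratio rise marks activators and ratio drop marks inhibitors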). To be noted: Lamin A splicing dual RFP/GFP fluorescence reporter; series mostly up to 9.22 µM. In a few lines:
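HeLa S3 lamin A-EGFP/DsRed2 stable clone, 600 cells/well, Opti-MEM 2% FBS; compounds by pin tool; 48 hrs, 37 °C/5% CO2; Acumen 488 nm scan, objects 10-100 um; GFP/RFP intensity ratio.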

Experiment [3] addresses DNA repair nuclease/redox regulator APEX1 (Homo sapiens) (UniProt P27695). The experiment can be described thus: qHTS Validation Assay for Inhibitors of the Human Apurinic/apyrimidinic Endonuclease 1 (APE1) (AID 1705;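 note: TAMRA fluorescence gain over two minutes as APE1 cuts a quenched THF abasic duplex; % is set by controls: 0 for no effect and ±100 for the full control effect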). To be noted: purified APE1 endonuclease activity, fluorescence, titration; series mostly up to 57.1 µM. In outline:
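qHTS, 1536-well. APE1 + cpd 15 min RT → 50 nM TAMRA/BHQ-2 THF-abasic dsDNA substrate → kinetic fluorescence, 3 reads/60 s; delta(read3−read1) = reaction progress. No-enzyme buffer = negative control.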
A general note: Quantitative high-throughput screening tests each substance at several concentrations.

Experiment [4] can be described thus: qHTS for differential inhibitors of proliferation of Plasmodium falciparum line 7G8 (AID 1815).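 For activity change, negative = inhibition: plate controls were vehicle wells for no effect and reference inhibitor wells for full effect.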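 Note: parasite growth measured after three days of incubation.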 Note: potency is the fitted concentration of half-maximal effect. The conditions noted are these: Plasmodium falciparum 7G8 proliferation inhibition; series mostly up to 28.7 µM.
Experiment [5] can be described thus: qHTS for differential inhibitors of proliferation of Plasmodium falciparum line W2 (AID 1883).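 For activity change, negative = inhibition: 0% = vehicle wells and -100% = control inhibitor wells.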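 Note: parasites grown with compound for 72 h before lysis and staining.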 Note: potency is the fitted concentration of half-maximal effect. The conditions noted are these: Potency: Plasmodium falciparum W2 proliferation inhibition; series mostly up to 28.7 µM.
Experiment [6] addresses Ferritin light chain (Equus caballus) (UniProt P02791). Briefly: qHTS Validation Assay for Identification of Novel General Anesthetics (AID 2323). Note: % is set by controls: 0 for no effect and ±100 for the full control effect. To be noted: horse apoferritin, anesthetic-site fluorescent probe displacement; series mostly up to 76.9 µM. In a few lines:
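Fluorescence at 535 nm (excitation 380 nm) reported loss of 1-AMA binding to horse-spleen apoferritin (10 uM) in PBS with 50% saturated 1-aminoanthracene, after 10 min room-temperature incubation with compound; values from Hill fits of normalized response.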

Experiment [7] has as its target ATP-dependent DNA helicase Q1 (Homo sapiens) (UniProt P46063). Briefly: qHTS Validation Assay for Inhibitors of RecQ-Like Dna Helicase 1 (RECQ1) (AID 2353).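 Note: plate controls were DMSO vehicle for no effect and enzyme-free control for full effect.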 To be noted: recombinant RECQ1 helicase DNA unwinding assay; series mostly up to 25.6 µM. In outline:
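50 nM RECQ1T1 preincubated 15 min with compound in Tris pH 8.0 buffer with MgCl2, DTT, Tween-20 and 2.5 ug/ml poly(dI-dC); started with 200 nM TAMRA/BHQ-2 forked duplex and 2 mM ATP. Unwinding read as fluorescence (525/598 nm), two reads 2 h apart.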

Experiment [8] addresses RecQ-like DNA helicase BLM (Homo sapiens) (UniProt P54132). Briefly: qHTS Validation Assay for Inhibitors of Bloom's syndrome helicase (BLM) (AID 2364).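 Note: plate controls were DMSO vehicle for no effect and enzyme-free control for full effect.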 To be noted: BLM helicase DNA unwinding, fluorescence, in vitro; series mostly up to 57.1 µM. In a few lines: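 50 nM BLM preincubated 15 min at room temperature with compound in pH 8.0 Tris buffer containing 2.5 ug/ml poly(dI-dC); started with 200 nM TAMRA/BHQ-2 forked duplex and 2 mM ATP (final). Unwinding read as TAMRA fluorescence increase, two reads 2 h apart.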

A short description of experiment [9]: qHTS Assay for Lipid Storage Modulators (AID 1519; calls by dose curve; for activity change, negative = inhibition: % is set by controls: 0 for no effect and ±100 for the full control effect). To be noted: Drosophila S3 cells, BODIPY lipid droplet/cell ratio, laser cytometry, cells loaded with oleic acid; for activity change, negative = inhibition: at 57.5 µM (top of the series). In a few lines:
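Cells seeded at 5,000 per well were treated with compounds over a concentration series and loaded with oleic acid (400 uM, as added). Lipid droplet fluorescence (488 nm excitation, 500-530 nm channel) was read by laser-scanning cytometry and normalized to 20 uM Triacsin C.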

Experiment [10] is described as follows: Counterscreen for APE1 Inhibitors: Fluorescent Dye Displacement Validation Assay (AID 1707).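 Note: plate controls were ThO with dsDNA and no compound for no effect and ThO without dsDNA for full effect.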 The conditions noted are these: fluorescent dye displacement from DNA; series mostly up to 57.1 µM. In a few lines:
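Assay buffer: Tris-HCl pH7.5 with 50mM NaCl, 2 mM MgCl2, 0.01% Tween-20. Dye 250 nM, duplex 50 nM final. Readout: decrease in ThO endpoint fluorescence, 480 nm excitation, 540 nm emission.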

Experiment [11] has as its target Endonuclease 4 (Escherichia coli (strain K12)) (UniProt P0A6C1). Briefly: Counterscreen for APE1 Inhibitors: qHTS Validation Assay for Inhibitors of Endonuclease IV (AID 1708). Note: % is set by controls: 0 for no effect and ±100 for the full control effect. To be noted: E. coli endonuclease IV, DNA cleavage fluorescence; series mostly up to 57.1 µM. In outline: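 E. coli EndoIV at 2 nM final, preincubated 15 min at room temperature with compound, then 50 nM TAMRA/BHQ-2 THF abasic-site duplex added. Buffer: 50 mM Tris-HCl pH 7.5, 50 mM NaCl, 2 mM MgCl2, 1 mM DTT, 0.01% Tween-20. Kinetic fluorescence increase, third minus first read.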

A short description of experiment [12]: qHTS for differential inhibitors of proliferation of Plasmodium falciparum line GB4 (AID 1816).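 For activity change, negative = inhibition: 0% = vehicle DMSO and -100% = reference inhibitor.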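 Note: parasite growth measured after 72 h incubation.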 Note: potency is the fitted concentration of half-maximal effect. The conditions noted are these: Potency: Plasmodium falciparum GB4 proliferation inhibition; series mostly up to 28.7 µM.
A short description of experiment [13]: qHTS for differential inhibitors of proliferation of Plasmodium falciparum line 3D7 (AID 1876). Note: potency is the fitted concentration of half-maximal effect. The conditions noted are these: P. falciparum 3D7 proliferation inhibition; series mostly up to 28.7 µM.
A short description of experiment [14]: qHTS for differential inhibitors of proliferation of Plasmodium falciparum line D10 (AID 1877).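 For activity change, negative = inhibition: plate controls were vehicle wells for no effect and reference inhibitor wells for full effect.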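 Note: parasites grown with compound for 72 h before DNA staining.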 Note: potency is the fitted concentration of half-maximal effect. To be noted: series mostly up to 28.7 µM.
The nature of experiment [15]: qHTS for differential inhibitors of proliferation of Plasmodium falciparum line Dd2 (AID 1882).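 For activity change, negative = inhibition: plate controls were DMSO vehicle for no effect and 0.29 µM artemisinin for full effect.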 Note: nearly all actives have a fitted effect of over 65% in size. Note: potency is the fitted concentration of half-maximal effect. The conditions noted are these: Potency: Plasmodium falciparum Dd2 proliferation inhibition; series mostly up to 28.7 µM. In a few lines:
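Dd2-infected erythrocytes (0.3% parasitemia, 2.5% hematocrit final) incubated with compound 72 h at 37 C, 5% CO2; lysed with saponin/Triton buffer containing SYBR Green I, incubated overnight in the dark, then read by fluorescence (485/535 nm). Normalized to 0.29 uM artemisinin and DMSO.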

Experiment [16] is described as follows: qHTS for differential inhibitors of proliferation of Plasmodium falciparum line HB3 (AID 1886).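 For activity change, negative = inhibition: plate controls were vehicle for no effect and reference inhibitor for full effect.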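 Note: parasites grown with compound for 72 h before SYBR Green readout.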 Note: potency is the fitted concentration of half-maximal effect. To be noted: Potency: Plasmodium falciparum HB3 proliferation inhibition; series mostly up to 28.7 µM.
A short description of experiment [17]: qHTS Assay for Modulators of Human Peripheral Myelin Protein 22 (PMP22) Expression/Activity (AID 1967; active = well fitted curve in the direction sought with a large enough effect in the signal ratio; the % refers to the signal ratio;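 note: 0% = untreated cells and 100% end not stated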). To be noted: Cell-based PMP22 reporter, dual-color luciferase ratio, 0% = compound-free control cells, mouse Pmp22 promoter in mouse Schwann cells; series mostly up to 115 µM. In a few lines: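 Luminescence ratio of Pmp22 promoter-driven green luciferase to EF-alpha-driven red luciferase, in engineered mouse MSC80 Schwann cells, served as read-out. Compounds were incubated 24h; untreated cells defined 0% Activity; curves were classified by r2, magnitude and activity.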

Where [18] appears, read: measured here: cell count channel max response.
The mark [19] stands for this setting: measured here: lipid channel max response.

Inconclusive results are not listed. The source made the active and inactive calls. Unless noted, calls come from the whole dose curve; as a rule, active = well fitted curve in the direction sought with a large enough effect; inconclusive = small, poorly fitted or top-dose-only effect, or another doubt; inactive = no such curve, though single readings can be large; an effect the other way counts as inactive or inconclusive.

ATP-dependent DNA helicase Q1 (Homo sapiens), sequence (P46063 whole entry, looked up): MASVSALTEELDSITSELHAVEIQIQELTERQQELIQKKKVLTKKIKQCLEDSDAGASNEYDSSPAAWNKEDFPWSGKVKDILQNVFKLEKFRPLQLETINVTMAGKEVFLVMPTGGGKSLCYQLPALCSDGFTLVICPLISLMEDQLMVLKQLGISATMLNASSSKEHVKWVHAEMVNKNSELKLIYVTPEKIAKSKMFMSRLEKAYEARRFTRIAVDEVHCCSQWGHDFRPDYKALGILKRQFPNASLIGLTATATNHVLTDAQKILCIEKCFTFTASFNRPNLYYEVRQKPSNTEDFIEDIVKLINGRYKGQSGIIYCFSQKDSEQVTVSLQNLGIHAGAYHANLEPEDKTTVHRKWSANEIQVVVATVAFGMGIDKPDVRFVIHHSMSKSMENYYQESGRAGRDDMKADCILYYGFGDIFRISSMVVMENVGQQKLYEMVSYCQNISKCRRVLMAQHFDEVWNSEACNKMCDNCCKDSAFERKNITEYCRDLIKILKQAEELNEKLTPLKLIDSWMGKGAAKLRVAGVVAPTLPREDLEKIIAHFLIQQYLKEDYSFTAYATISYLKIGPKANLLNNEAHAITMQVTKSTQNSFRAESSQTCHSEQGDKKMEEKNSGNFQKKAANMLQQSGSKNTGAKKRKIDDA
DNA repair nuclease/redox regulator APEX1 (Homo sapiens), sequence (P27695 whole entry, looked up): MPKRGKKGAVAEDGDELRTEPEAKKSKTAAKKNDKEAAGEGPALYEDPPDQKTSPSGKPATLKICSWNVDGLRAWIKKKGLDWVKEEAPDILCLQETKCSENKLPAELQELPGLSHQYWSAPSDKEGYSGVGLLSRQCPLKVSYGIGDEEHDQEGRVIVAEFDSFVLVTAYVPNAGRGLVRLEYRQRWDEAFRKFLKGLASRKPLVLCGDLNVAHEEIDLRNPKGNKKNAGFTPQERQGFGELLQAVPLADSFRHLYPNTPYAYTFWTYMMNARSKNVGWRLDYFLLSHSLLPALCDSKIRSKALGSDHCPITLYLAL
Ferritin light chain (Equus caballus), sequence (P02791 2-175 limits assumed): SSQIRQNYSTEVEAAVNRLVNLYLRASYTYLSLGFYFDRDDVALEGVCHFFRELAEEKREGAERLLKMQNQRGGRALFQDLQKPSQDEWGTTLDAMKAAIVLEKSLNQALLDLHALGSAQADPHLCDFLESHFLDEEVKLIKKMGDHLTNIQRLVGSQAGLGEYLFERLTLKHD
RecQ-like DNA helicase BLM (Homo sapiens), sequence (P54132 whole entry, looked up): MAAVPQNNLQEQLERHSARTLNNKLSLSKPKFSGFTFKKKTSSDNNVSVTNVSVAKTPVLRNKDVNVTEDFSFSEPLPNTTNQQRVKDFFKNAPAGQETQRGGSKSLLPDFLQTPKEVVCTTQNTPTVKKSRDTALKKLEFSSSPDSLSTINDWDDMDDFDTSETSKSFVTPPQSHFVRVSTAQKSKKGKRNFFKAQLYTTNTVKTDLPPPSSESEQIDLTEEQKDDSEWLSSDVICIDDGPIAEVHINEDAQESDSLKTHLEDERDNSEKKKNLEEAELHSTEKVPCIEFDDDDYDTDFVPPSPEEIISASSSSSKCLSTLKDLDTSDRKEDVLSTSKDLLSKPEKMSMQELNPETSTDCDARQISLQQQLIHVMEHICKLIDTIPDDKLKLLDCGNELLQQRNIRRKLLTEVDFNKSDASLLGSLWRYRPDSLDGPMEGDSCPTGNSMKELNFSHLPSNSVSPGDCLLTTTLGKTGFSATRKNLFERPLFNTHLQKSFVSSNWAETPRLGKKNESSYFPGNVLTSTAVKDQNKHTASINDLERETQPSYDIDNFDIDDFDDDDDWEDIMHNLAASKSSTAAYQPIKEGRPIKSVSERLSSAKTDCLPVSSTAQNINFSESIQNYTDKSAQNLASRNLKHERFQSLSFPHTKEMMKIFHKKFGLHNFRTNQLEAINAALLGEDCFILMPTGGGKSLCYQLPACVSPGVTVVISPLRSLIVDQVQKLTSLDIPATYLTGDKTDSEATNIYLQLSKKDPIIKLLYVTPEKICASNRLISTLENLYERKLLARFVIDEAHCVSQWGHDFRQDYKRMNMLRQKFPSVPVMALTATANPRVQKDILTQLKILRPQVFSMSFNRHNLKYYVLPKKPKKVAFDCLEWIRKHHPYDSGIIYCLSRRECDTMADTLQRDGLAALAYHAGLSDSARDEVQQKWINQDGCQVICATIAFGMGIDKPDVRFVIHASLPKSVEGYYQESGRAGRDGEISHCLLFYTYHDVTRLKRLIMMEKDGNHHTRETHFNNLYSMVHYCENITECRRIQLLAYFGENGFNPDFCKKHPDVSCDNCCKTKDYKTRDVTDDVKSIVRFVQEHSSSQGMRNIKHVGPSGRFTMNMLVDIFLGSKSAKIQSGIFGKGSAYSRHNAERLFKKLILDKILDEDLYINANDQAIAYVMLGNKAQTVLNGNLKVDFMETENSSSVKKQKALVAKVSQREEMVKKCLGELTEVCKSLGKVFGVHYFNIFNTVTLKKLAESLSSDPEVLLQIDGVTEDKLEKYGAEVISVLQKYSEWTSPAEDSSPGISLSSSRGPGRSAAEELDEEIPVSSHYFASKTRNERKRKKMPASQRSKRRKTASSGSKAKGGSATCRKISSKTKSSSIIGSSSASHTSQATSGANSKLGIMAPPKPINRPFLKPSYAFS

As to `Cn1cc(C(=O)OCC2CCN(CCNS(C)(=O)=O)CC2)c2ccccc21`, the call in [1] and in experiment [2] was inactive. In addition, the Potency entry in experiment [3], in [6], in [7] and in [8] was “inactive” throughout. In addition, the Potency was 10 µM (active) in experiment [4] and 8.91 µM (active) in experiment [5].

With `C[N+](C)(C)CC=O`, the molecule was called inactive in experiment [1]. For the same molecule, in [9], the activity change, negative = inhibition is -0.649% (inactive). The max response was found to be 50.2% in [9] (setting [18]) and 40.1% in [9] (setting [19]). In addition, the Potency result in experiment [3], in experiment [10], in experiment [11], in [4], in experiment [12] and in experiment [13] was “inactive” in each case. The Potency result in experiment [14], in experiment [15], in experiment [5], in experiment [16], in experiment [6] and in [7] was “inactive” throughout.

With `N[C@@H](Cc1c[nH]c2ccccc12)C(=O)O`, the call in experiment [1] was inactive. Moreover, in experiment [9], the activity change, negative = inhibition was 1.05% (inactive). Also, the max response came out at 61.2% in experiment [9] (setting [18]) and 63.3% in [9] (setting [19]). For the same molecule, the Potency entry in experiment [3], in [15], in experiment [6] and in experiment [7] was “inactive” throughout. Also, the Potency in experiment [4] was 11.2 µM (active).

`CCCCCCCCCCCCCCCCCCOC[C@H](COP(=O)([O-])OCC[N+](C)(C)C)OC`: the activity change, negative = inhibition in [9] is 1.74% (inactive). Further, the max response in [9] (setting [18]) came to 55.6%; in experiment [9] (setting [19]), 57.7%. Further, the Potency result in experiment [3], in experiment [10], in [11], in experiment [4], in experiment [12] and in experiment [13] was “inactive” throughout. Besides, the Potency result in experiment [14], in [15], in [5], in experiment [16] and in experiment [7] was “inactive” in each case. Further, the result in experiment [17] was inactive.

For the molecule `CN1CCc2cc(Cl)c(O)cc2[C@@H](c2ccccc2)C1`, the activity change, negative = inhibition in [9] was 0.829% (inactive). Further, the max response in [9] (setting [18]) was determined as 25.8%; in experiment [9] (setting [19]), 26.8%.

For `CNCCNS(=O)(=O)c1cccc2cnccc12`, in experiment [1], the molecule was called inactive. Moreover, in experiment [9], the activity change, negative = inhibition was 0.292% (inactive). Further, the max response in [9] (setting [18]) amounted to 5.66%; in experiment [9] (setting [19]), 5.52%. Also, the Potency entry in [3], in experiment [10], in experiment [11], in experiment [4], in experiment [12] and in [13] was “inactive” each time. Moreover, the Potency result in experiment [14], in experiment [15], in [16], in experiment [6] and in [7] was “inactive” each time.

In the case of `CCC1(O)CC2CN(CCc3c([nH]c4ccccc34)[C@@](C(=O)OC)(c3cc4c(cc3OC)N(C=O)C3[C@]45CCN4CC=C[C@@](CC)([C@@H](OC(C)=O)[C@]3(O)C(=O)OC)[C@H]45)C2)C1` (some centres not stated), in experiment [9], the activity change, negative = inhibition is 2.35% (inactive). Besides, the max response in experiment [9] (setting [18]) is -1.21%; in experiment [9] (setting [19]), 2.17%. The Potency result in [3], in experiment [10], in [6] and in experiment [7] was “inactive” each time. The Potency is 0.794 µM (active) in [4]; 0.0631 µM (active) in experiment [13]; 0.224 µM (active) in experiment [14]; 0.1 µM (active) in experiment [15]; 0.0501 µM (active) in experiment [5]; 1.78 µM (active) in [16].

In the case of `CC(C)NC[C@H](O)COc1cccc2ccccc12`, in experiment [9], the activity change, negative = inhibition is 8.19% (inactive). The figures for the max response in experiment [9] (setting [18]) and in [9] (setting [19]) were 19.6% and 29.6%, respectively.

Consider `COc1ccc2c(c1)c(CC(=O)O)c(C)n2Cc1ccc(Cl)cc1`, for which, in experiment [1], the outcome was inactive. For the same molecule, in experiment [9], the activity change, negative = inhibition was -1.87% (inactive). Further, the results for the max response in [9] (setting [18]) and in experiment [9] (setting [19]) were -35.2% and -34.3%, respectively. Besides, the Potency entry in [3], in [10], in [11], in [15] and in [7] was “inactive” in each case. Besides, the Potency in [4] is 14.1 µM (active); in [12], 10 µM (active); in experiment [13] it was 11.2 µM (active); in experiment [14] it was 14.1 µM (active); in [5], 8.91 µM (active); in experiment [16], 14.1 µM (active).
